Inhibition data for 21 compounds are collected here from PubChem BioAssay AID504715 (Sanford-Burnham Center for Chemical Genomics, 2011).

The list shows a part of the results. A number with no mark means an inactive call.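 Rule for the calls: active = compounds giving 40% or more inhibition at 20 µM in any one of the three replicates; inactive = the rest.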

Broadly, the inhibition is the drop in the measured response relative to a control, in per cent.

The target of the test is Uracil-DNA glycosylase (Escherichia coli (strain K12)) (UniProt P12295). Nature of the test: E. coli UDG inhibitors, confirmation, counter-screen for APOBEC3G inhibitor project, biochemical, single concentration, fluorescence, FAM/TAMRA oligo (AID 504715).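 Note: plate controls were DMSO wells with UDG and oligo for no effect and DMSO wells lacking both for full effect; inhibitors lower the FAM signal released by uracil excision and alkaline cleavage.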 The note with it: UDG counterscreen, at 20 µM, hits give high values. (The purpose of a counterscreen is to sort out artefacts and off-target activity.)
Sequence of Uracil-DNA glycosylase (Escherichia coli (strain K12)) (P12295 whole entry, looked up): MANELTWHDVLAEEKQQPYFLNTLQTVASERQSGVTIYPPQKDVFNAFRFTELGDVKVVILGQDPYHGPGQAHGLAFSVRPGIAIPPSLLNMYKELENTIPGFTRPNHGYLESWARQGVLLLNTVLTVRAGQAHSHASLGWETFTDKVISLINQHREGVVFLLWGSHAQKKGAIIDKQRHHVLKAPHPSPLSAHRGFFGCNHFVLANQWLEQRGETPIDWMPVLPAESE

For `COc1ccccc1-n1c(-c2cc(-c3ccco3)[nH]n2)n[nH]c1=S`, the inhibition was -3.83%.
With `COC(=O)c1cccc(-n2[nH]nnc2=S)c1` the figure was -3.23%; with `Cc1cccc(-n2c(N)c(C(=O)N3CCN(C)CC3)sc2=S)c1`, -3.91%.
With `COCc1c(N)c(C)nc(Cl)c1C#N` the figure was -3.83%.
On to `O=C(Cn1cnc([N+](=O)[O-])n1)NCCc1ccccc1`, for which the inhibition is 5.33%.
Regarding `CCOc1ccc(NC(=O)c2ccc(NC(=O)COC(=O)c3ccc(NC(=O)CC#N)cc3)cc2)cc1`, the inhibition was 2.3%.
Then `S=c1[nH]nc(Nc2ccccc2)s1`, with 6.03%.
Regarding `Cc1ccc(S(=O)(=O)N(C)CC(=O)NCCc2c[nH]c3ccccc23)cc1`, the inhibition is -2.52%.
With `S=c1[nH]ccn1-c1ccc(Cl)cc1` the figure was 2.81%; with `S=c1[nH]nc2c3c4c(sc3ncn12)CCCC4`, -7.25%.
As for `Cc1ccc(NC(=O)c2sc3nc(N)c(C#N)cc3c2N)cc1`, the inhibition is -3.69%.
Take `S=c1[nH]nc(NCCc2ccccc2)s1`: the inhibition is -0.78%.
With `Cc1nc([N+](=O)[O-])nn1C12CC3CC(CC(Br)(C3)C1)C2` the figure was 2.58%; with `O=c1[nH]c2ccccc2n2c(-c3ccccc3)nnc12`, -5.75%.
`Cc1ccnc(-n2sc3ccccc3c2=O)n1`: the inhibition was -5.94%.
Take `S=c1[nH]nc(-c2cc(-c3ccccc3)n[nH]2)n1/N=C/c1c2ccccc2cc2ccccc12`: the inhibition is 7.23%.
As to `CCC(CC)c1nnc(NC(=O)C2CCN(C(=O)c3ccco3)CC2)s1`, the inhibition is 4.07%.
Then `Cc1n[nH]c(=S)n1/N=C/c1ccc(Br)o1`, with -0.61%; and `CC(=O)N1CC[n+]2c(-c3ccc([N+](=O)[O-])cc3)csc21`, with -1.28%.
With `CC(=O)N(C1=C(Cl)C(=O)c2ccccc2C1=O)c1ccc(C(=O)O)cc1` the figure was -2.05%; with `Nc1ccccc1SC(C[N+](=O)[O-])c1ccccc1` (stereo unspecified), -4.66%.
